# Compounds with a hit are over-represented: about 28% of the library has one in this group of screens.
# CYP2C19 activ = cytochrome P450 2C19 (human) activation; recombinant CYP2C19, luciferin-H EGE luminescence; stronger effect = higher value; 0 = fully inhibited enzyme, 1 = untreated enzyme; activation factor at 5 µM; 96,000 tested, under 10 active;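 active = activation factor of at least 2 at 5 µM in the primary screen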;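 note: 0 = wells with 2.5 mM tranylcypromine and 1 = vehicle-only wells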
# Target sequence (P33261 whole entry, looked up): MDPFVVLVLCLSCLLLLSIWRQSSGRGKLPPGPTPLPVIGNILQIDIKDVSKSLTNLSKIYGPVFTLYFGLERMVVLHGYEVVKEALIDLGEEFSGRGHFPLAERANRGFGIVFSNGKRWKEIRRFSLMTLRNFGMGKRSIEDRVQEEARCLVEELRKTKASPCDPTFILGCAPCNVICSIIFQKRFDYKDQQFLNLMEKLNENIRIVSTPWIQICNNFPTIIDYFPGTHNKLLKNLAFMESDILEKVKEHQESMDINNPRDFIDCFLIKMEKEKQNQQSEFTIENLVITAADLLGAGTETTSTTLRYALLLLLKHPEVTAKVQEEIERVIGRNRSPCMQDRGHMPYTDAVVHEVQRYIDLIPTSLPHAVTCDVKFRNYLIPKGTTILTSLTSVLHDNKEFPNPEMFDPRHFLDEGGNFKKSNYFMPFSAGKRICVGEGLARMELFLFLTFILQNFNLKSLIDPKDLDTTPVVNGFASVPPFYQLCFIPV
# CYP2C9 act = increases human cytochrome P450 2C9 activity. activation factor at 5 µM. recombinant CYP2C9, luciferin-H conversion, luminescence; stronger effect = higher value; factor 1 = untreated enzyme, 0 = blocked. 96,000 tested, 1.4% active. P11712;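 active = activation factor of 2 or more for CYP2C9 at a 5 µM dose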;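 note: 0 = sulfaphenazole-blocked wells and 1 = vehicle-only wells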
# CYP2C9 inhib = human CYP2C9 inhibition; 96,000 tested, 20% active; P11712; CYP2C9 Supersomes, luciferin-H conversion, luminescence; AID 777; inhibition, % at 5 µM;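 active = blocking of liver enzyme CYP2C9 beyond about 50% at 5 µM, limit read from the data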
# CD11b adhes enh = increases human CD11b/CD18 adhesion to fibrinogen; P05107+P11215; 93,000 tested, 0.07% active; AID 1499; activation, % at 10 µM; K562 CD11b/CD18 adhesion to fibrinogen, ATPlite luminescence;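 active = 10 µM primary screen giving 50% or more activity, confirmed by 40% or more on retest at that dose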
# CYP2C19 inh = human CYP2C19 inhibition; P33261; CYP2C19 Supersomes, luciferin-H EGE luminescence, 30 min; inhibition, % at 5 µM; 96,000 tested, 21% active;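 active = CYP2C19 inhibition above a set limit at 5 µM in the primary screen, cut at about 50% in these data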;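 note: plate controls were negative control wells for no effect and 2.5 mM tranylcypromine positive control for full effect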
# Mac1 fbg inh = blocks human CD11b/CD18 adhesion to fibrinogen; P05107+P11215; K562 CD11b/CD18 adhesion to fibrinogen, ATPlite luminescence; Mn2+ added to activate the integrin; inhibition, % at 10 µM; 93,000 tested, 0.54% active;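 active = primary inhibition of 50% or more at 10 µM, then 40% or more on retest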
# * hit, by the source's call; . = not tested or not shown.
SMILES,CYP2C19 activ,CYP2C9 act,CYP2C9 inhib,CD11b adhes enh,CYP2C19 inh,Mac1 fbg inh
CC(C)(C)C1CCC2(CC1)C(C#N)=C(SCC(=O)NC1CCCCC1)NC(=O)C2C#N (stereo not drawn),0.5,0.1,92*,-15,46,102
CCOC(=O)c1c(NC(=O)OC)sc(C(=O)N(C)C)c1C,0.8,0.5,54*,-4,24,-19
Cc1cccc(NC(=O)c2cc(S(=O)(=O)c3ccccc3)ccc2Cl)c1,0.2,0.1,94*,-4,80*,-1
CN1CCN(C(=S)Nc2ccc(Cl)cc2Cl)CC1,0.9,0.9,11,-2,9,6
O=C(Cn1c(=O)n(Cc2ccco2)c(=O)c2cc(Cl)ccc21)NCC1CCCO1 (stereo not drawn),0.7,0.9,7,5,26,44
COc1ccccc1NS(=O)(=O)c1cc([N+](=O)[O-])ccc1N/N=C/c1sc(N2CCOCC2)nc1-c1ccccc1,.,.,.,63,.,14
CSc1cccc(-n2cc(-c3ccc4c(c3)OCO4)[nH]c2=O)c1,0.7,0.8,17,-3,33,6
CCOc1cc(/C=N/NC(N)=O)cc(Br)c1OCC(=O)Nc1cccc2ccccc12,0.9,0.9,7,0,7,22
CCCNC(=O)C(=O)c1cccn1-c1ccsc1C(=O)OC,0.7,0.9,8,-1,27,0
COC(=O)c1cc(NS(=O)(=O)c2ccc(N3CCCCCC3)c([N+](=O)[O-])c2)cc(C(=O)OC)c1,1,0.8,24,-8,-3,12
COc1ccc(C)cc1NS(=O)(=O)c1cccc2nonc12,0.1,0.9,15,-1,92*,3
COC(=O)c1ccccc1NC(=O)C1COc2ccccc2O1 (stereo not drawn),0.1,1.3,-32,7,90*,-20
O=C(COc1ncnc2c1cnn2-c1ccccc1)Nc1ccc(S(=O)(=O)N2CCCCC2)cc1,.,.,.,0,.,0
CCOP(=O)(c1ccc(N(C)C)cc1)C(O)c1ccc(Cl)cc1 (stereo not drawn),0.2,1.1,-10,3,80*,21
CCCOc1ccc2c3c(c(=O)oc2c1)CCCC3,0.4,0.7,33,2,59*,10
COc1ccccc1NC(=S)N(CCc1c(C)[nH]c2ccccc12)Cc1cccs1,0.4,0.6,36,16,58*,-5
Cc1c(NC(C)c2cc(Cl)ccc2O)c(=O)n(-c2ccccc2)n1C (stereo not drawn),0,0.3,68*,1,96*,-35
CN(C(=O)CSc1nc(-c2ccc(F)cc2)cs1)C1CCS(=O)(=O)C1 (stereo not drawn),0.6,3.6*,-264,-4,37,7
O=C(CSc1nccc2ccccc12)N1CCN(c2ccccn2)CC1,0.3,1.5,-46,-1,66*,5
Cc1nc2cc(-c3cccc(F)c3)nn2c(C)c1CCC(=O)NC(C)CCc1ccco1 (stereo not drawn),0.1,0.1,91*,-3,91*,3
CCc1ccc(C2CC(=O)N3CN(c4ccccc4)CSC3=C2C#N)cc1 (stereo not drawn),0.8,0.5,53*,-3,22,6
COC(=O)c1cc(C(=O)OC)cc(N2C(=O)CN=C2Nc2nc(C)cc(C)n2)c1,1,1,-1,-7,1,4
Fc1ccc(-c2ccnc(=S)[nH]2)cc1,0.7,0.6,43,1,25,-5
Cc1ccc(S(=O)(=O)c2nc(Nc3ccccc3N3CCOCC3)sc2Cl)cc1,1.2,1.2,-16,.,-20,.
O=C1CC(N2CCN(c3ccc(F)cc3)CC2)C(=O)N1Cc1cccs1 (stereo not drawn),0.7,0.7,33,0,30,0
SMILES,CYP2C19 activ,CYP2C9 act,CYP2C9 inhib,CD11b adhes enh,CYP2C19 inh,Mac1 fbg inh
Cn1c(CCN2CCCCC2)nc2cc(NS(=O)(=O)c3ccc(Cl)cc3)ccc21,0.8,1,0,4,17,12
COc1ccc(-n2c(SCC(=O)Nc3ccc4c(c3)OCO4)nc3ccccc3c2=O)cc1,0.1,0.1,91*,1,92*,7
COC(=O)CCCC(=O)Nc1c(F)c(F)c(F)c(F)c1F,0.9,0.9,7,-2,9,0
COC(=O)c1c(NC(=O)c2ccccc2)sc(C(=O)c2ccccc2)c1C,0.9,0.7,30,6,13,18
CCOc1ccc(OCC)c(NS(=O)(=O)c2ccc3c(c2)n(C)c(=O)c(=O)n3C)c1,0.9,0.9,13,0,15,11
Cc1cc(NC(=O)COn2nnc3ccc(Cl)cc32)no1,0.6,0.2,77*,-2,36,-1
CCCC1=C(C(=O)OCC)C(c2cc(Cl)cc(OC)c2OCC(=O)OCC)NC(=O)N1 (stereo not drawn),0.6,0.1,88*,3,42,1

# Source: PubChem BioAssay
